# Over roughly 8,300 sequences, “log2 fold change of degron read counts, EGFP-low vs EGFP+ sorted cells (limma voom), compound-induced degradation” has its median near -1.1; the highest 2% begin near 3.2. The sample holds the highest values, similar sequences and a random draw of the others, so the mix is not that of the screen.
# Target: T1, CRBN, Q96SW2
# T1 chain: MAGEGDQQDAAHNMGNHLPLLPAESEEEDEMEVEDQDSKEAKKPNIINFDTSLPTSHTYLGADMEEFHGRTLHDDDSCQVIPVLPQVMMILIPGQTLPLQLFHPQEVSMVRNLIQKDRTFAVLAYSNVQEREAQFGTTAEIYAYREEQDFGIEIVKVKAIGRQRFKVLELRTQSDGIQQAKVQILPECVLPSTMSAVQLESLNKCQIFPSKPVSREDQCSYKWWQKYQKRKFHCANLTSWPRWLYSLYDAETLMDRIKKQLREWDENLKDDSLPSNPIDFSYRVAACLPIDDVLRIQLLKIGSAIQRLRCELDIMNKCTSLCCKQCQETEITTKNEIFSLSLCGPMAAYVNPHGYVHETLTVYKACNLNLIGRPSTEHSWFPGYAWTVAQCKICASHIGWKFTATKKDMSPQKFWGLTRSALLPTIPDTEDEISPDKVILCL
# Assay: log2 fold change of degron read counts, EGFP-low vs EGFP+ sorted cells (limma voom), compound-induced degradation; higher = more compound-induced degradation of the degron-EGFP fusion; degrons are variants of IKZF1/3 zinc finger 2; compound dose not given here
# Details: Jurkat, 18 h
# [1] = compound: compound 19 (5-tert-butyl-thalidomide)
# [2] = compound: compound 22 (5-morpholino-thalidomide)
# [3] = compound: compound 33 (diphenyl IMiD analogue)
# 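Further: pooled lentiviral library of zinc finger degron-EGFP fusions in mCherry-positive Jurkat cells, FACS-sorted after compound exposure, with degron abundance counted by next-generation sequencing.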
Sequence,log2 fold change of degron read counts [1],log2 fold change of degron read counts [2],log2 fold change of degron read counts [3],log2 fold change of degron read counts (compound: thalidomide)
"FCCPICGRFFTQKGNLLRHIKL [46F_47C_49P_50I_52G_53R_54F_55F_67L_, Q9UKT9]",-0.555,-0.77,0.987,-0.278
"FGCPICGHEFTQKGNLLRHIKL [46F_47G_49P_50I_52G_53H_54E_55F_67L_, Q9UKT9]",-1.93,-2.76,-2.07,-2.26
"FWCNQCGHTFTQKGNLLRHIKL [46F_47W_49N_50Q_52G_53H_54T_55F_67L_, Q9UKT9]",-1.74,-2.28,-2.22,-1.67
"FYCEQCGAMFTQKGNLLRHIKL [46F_47Y_49E_50Q_52G_53A_54M_55F_67L_, Q9UKT9]",0.643,1.04,0.255,-1.7
"FTCPICGARFTQKGNLLRHIKL [46F_47T_49P_50I_52G_53A_54R_55F_67L_, Q9UKT9]",1.24,2.95,1.72,3
"FICPICGARFTQKGNLLRHIKL [46F_47I_49P_50I_52G_53A_54R_55F_67L_, Q9UKT9]",0.0922,2.32,1.27,2.63
"FCCPICGARFTQKGNLLRHIKL [46F_47C_49P_50I_52G_53A_54R_55F_67L_, Q9UKT9]",2.53,2.75,1.8,2.55
"FHCPICGARFTQKGNLLRHIKL [46F_47H_49P_50I_52G_53A_54R_55F_67L_, Q9UKT9]",2.37,2.5,0.881,0.851
"FACPICGARFTQKGNLLRHIKL [46F_47A_49P_50I_52G_53A_54R_55F_67L_, Q9UKT9]",3.72,2.53,-0.174,1.31
"FFCPICGARFTQKGNLLRHIKL [46F_47F_49P_50I_52G_53A_54R_55F_67L_, Q9UKT9]",3.13,3.35,1.51,1.26
"FKCPICGARFTQKGNLLRHIKL [46F_47K_49P_50I_52G_53A_54R_55F_67L_, Q9UKT9]",-2.04,-2.6,-2.42,-1.57
"FQCPICGARFTQKGNLLRHIKL [46F_47Q_49P_50I_52G_53A_54R_55F_67L_, Q9UKT9]",-0.209,2.05,1.18,3.55
"FMCPICGARFTQKGNLLRHIKL [46F_47M_49P_50I_52G_53A_54R_55F_67L_, Q9UKT9]",-0.0501,0.185,1.05,1.11
"FDCPICGARFTQKGNLLRHIKL [46F_47D_49P_50I_52G_53A_54R_55F_67L_, Q9UKT9]",3.35,1.87,1.6,2.76
"FICEICGRAFTQKGNLLRHIKL [46F_47I_49E_50I_52G_53R_54A_55F_67L_, Q9UKT9]",-2.83,-1.59,-1.38,-0.306
"FNCPVCGAHFTQKGNLLRHIKL [46F_47N_49P_50V_52G_53A_54H_55F_67L_, Q9UKT9]",2.14,0.242,0.245,0.138
"FRCEQCGAMFTQKGNLLRHIKL [46F_47R_49E_50Q_52G_53A_54M_55F_67L_, Q9UKT9]",-2.73,-3.44,-1.59,-1.56
"FNCDQCGAAFTQKGNLLRHIKL [46F_47N_49D_50Q_52G_53A_54A_55F_67L_, Q9UKT9]",-1.89,-2.81,-2.8,-2.92

Sequence,log2 fold change of degron read counts [1],log2 fold change of degron read counts [2],log2 fold change of degron read counts [3],log2 fold change of degron read counts (compound: thalidomide)
"LHCEICGFHCTQKGNLLRHIKL [46L_47H_49E_50I_52G_53F_54H_55C_67L_, Q9UKT9]",1.32,1.17,1.52,1.23
"LCCNQCGFECTQKGNLLRHIKL [46L_47C_49N_50Q_52G_53F_54E_55C_67L_, Q9UKT9]",-2.68,-2.78,-2.7,-2.45
"FMCDVCGAAFTQKGNLLRHIKL [46F_47M_49D_50V_52G_53A_54A_55F_67L_, Q9UKT9]",-0.0468,1.05,2.19,-0.154
"FCCEVCGADFTQKGNLLRHIKL [46F_47C_49E_50V_52G_53A_54D_55F_67L_, Q9UKT9]",-0.0408,-0.873,0.0623,-0.497
"LQCNQCGFCCTQKGNLLRHIKL [46L_47Q_49N_50Q_52G_53F_54C_55C_67L_, Q9UKT9]",-2.28,-2.29,-2.54,-1.12
"FKCNQCGHRFTQKGNLLRHIKL [46F_47K_49N_50Q_52G_53H_54R_55F_67L_, Q9UKT9]",-2.45,-2.52,-2.56,-2.52
"FQCPVCGAKFTQKGNLLRHIKL [46F_47Q_49P_50V_52G_53A_54K_55F_67L_, Q9UKT9]",0.186,2.88,0.361,3.96
"FNCPVCGAKFTQKGNLLRHIKL [46F_47N_49P_50V_52G_53A_54K_55F_67L_, Q9UKT9]",1.67,0.844,-1.26,0.347
"FMCPVCGAKFTQKGNLLRHIKL [46F_47M_49P_50V_52G_53A_54K_55F_67L_, Q9UKT9]",-0.124,-0.0797,0.661,0.797
"FACPVCGAKFTQKGNLLRHIKL [46F_47A_49P_50V_52G_53A_54K_55F_67L_, Q9UKT9]",3.4,1.28,-1.29,0.727
"FVCPVCGAKFTQKGNLLRHIKL [46F_47V_49P_50V_52G_53A_54K_55F_67L_, Q9UKT9]",-0.585,1.91,-0.53,2.09
"FWCPVCGAKFTQKGNLLRHIKL [46F_47W_49P_50V_52G_53A_54K_55F_67L_, Q9UKT9]",2.74,3.29,0.923,0.809
"FHCPVCGAKFTQKGNLLRHIKL [46F_47H_49P_50V_52G_53A_54K_55F_67L_, Q9UKT9]",2.35,1.96,0.171,0.556
"FDCPVCGAKFTQKGNLLRHIKL [46F_47D_49P_50V_52G_53A_54K_55F_67L_, Q9UKT9]",1.65,0.129,-0.726,1.92
"FKCPVCGAKFTQKGNLLRHIKL [46F_47K_49P_50V_52G_53A_54K_55F_67L_, Q9UKT9]",-1.68,-2.82,-3.08,-1.18
"FFCPVCGAKFTQKGNLLRHIKL [46F_47F_49P_50V_52G_53A_54K_55F_67L_, Q9UKT9]",2.79,2.64,0.946,0.56
"FECPVCGAKFTQKGNLLRHIKL [46F_47E_49P_50V_52G_53A_54K_55F_67L_, Q9UKT9]",-0.0658,-1.21,-0.306,2.62
"FGCPVCGAKFTQKGNLLRHIKL [46F_47G_49P_50V_52G_53A_54K_55F_67L_, Q9UKT9]",3.82,1.67,-0.46,1.12

# Source: the supplement of paper PMC12645437, “Orthogonal IMiD-Degron Pairs Induce Selective Protein Degradation in Cells” (ACS Chemical Biology, 2025)
